# Screening results from PubChem.
# This is a sample that favours compounds with a hit; in the whole collection about 2.3% have one here.
# Tau fibril FP – inhibitors of human tau fibril formation; P10636; K18 P301L tau heparin fibrillization, Alexa594 FP, 6 h; Potency, µM (highest dose often 57.7 µM), without a hit: top-dose activity, negative = inhibition, usual class: inhibitors; hit rate 0.39% among 280,000; AID 1468; note: potency is the fitted concentration of half-maximal effect; nearly all actives have a fitted effect of over 55% in size
#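 Read-out: fluorescence polarization of Alexa 594-labeled tau (0.24 uM), 555 nm excitation, 632 nm emission. Mixtures held 15 uM unlabeled K18 P301L, compound and 20 uM heparin, pH 7 acetate buffer, incubated 6 hr at 37 C.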
# USP1 inh – blocks the human USP1/UAF1 deubiquitinase complex; AID 743255; hit rate 0.23% among 390,000; O94782; recombinant USP1/UAF1, Ub-Rhodamine cleavage fluorescence; Potency, µM (doses to about 57.1 µM), for inactives: top-dose activity change, negative = inhibition, hits mostly inhibitors; note: potency is the fitted concentration of half-maximal effect; nearly all actives have a fitted effect of over 60% in size
# Target sequence (O94782 whole entry, looked up): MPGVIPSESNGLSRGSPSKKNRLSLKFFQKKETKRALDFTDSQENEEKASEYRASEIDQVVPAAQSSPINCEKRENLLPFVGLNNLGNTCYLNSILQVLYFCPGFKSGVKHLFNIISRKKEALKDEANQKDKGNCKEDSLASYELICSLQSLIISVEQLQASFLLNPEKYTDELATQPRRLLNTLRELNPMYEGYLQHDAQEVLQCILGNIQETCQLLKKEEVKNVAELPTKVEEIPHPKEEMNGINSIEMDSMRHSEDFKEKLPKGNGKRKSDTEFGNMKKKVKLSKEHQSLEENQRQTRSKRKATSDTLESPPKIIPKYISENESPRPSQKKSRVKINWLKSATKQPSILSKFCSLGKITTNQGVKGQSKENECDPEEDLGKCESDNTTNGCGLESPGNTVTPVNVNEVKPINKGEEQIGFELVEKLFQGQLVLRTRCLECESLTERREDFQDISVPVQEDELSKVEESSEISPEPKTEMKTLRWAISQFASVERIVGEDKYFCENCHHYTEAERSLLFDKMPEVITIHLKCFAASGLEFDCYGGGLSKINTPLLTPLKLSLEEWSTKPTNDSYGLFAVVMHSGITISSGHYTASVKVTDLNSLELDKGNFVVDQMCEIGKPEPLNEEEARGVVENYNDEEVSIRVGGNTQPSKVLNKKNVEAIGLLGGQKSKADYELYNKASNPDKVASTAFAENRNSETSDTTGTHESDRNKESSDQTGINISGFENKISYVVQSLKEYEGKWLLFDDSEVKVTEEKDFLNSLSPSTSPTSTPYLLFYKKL
#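 USP1/UAF1 complex (1 nM) preincubated 15 min at room temperature with compound, then Ub-Rho substrate (150 nM final) added. Kinetic fluorescence at 480/540 nm over 6 reads at 60 s intervals; 50 mM HEPES pH 7.8, 0.5 mM EDTA, 0.1 mg/ml BSA, 1 mM TCEP, 0.01% Tween-20.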
# Tau fluor cs – counter-screen for tau fibril formation inhibitors; Potency, µM (doses to about 57.7 µM), inactives show at the top dose activity change, negative = decrease; hit rate 0.93% among 280,000; AID 1463; tau K18 P301L Alexa594 fluorescence, heparin fibrillization; note: potency is the fitted concentration of half-maximal effect; nearly all actives have a fitted effect of over 55% in size
#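 Human K18 P301L tau (15 uM unlabeled plus 0.24 uM Alexa 594-labeled, final) in 100 mM sodium acetate pH 7 was mixed with compound and 20 uM heparin and incubated 6 hr at 37 C.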
# Tau ThT inhib – tau fibrillization inhibition (ThT binding); Potency, µM (series often up to 57.4 µM), for inactives: top-dose activity, negative = inhibition, usual class: inhibitors; hit rate 2.1% among 270,000; AID 1460; P10636; recombinant tau K18 P301L (four-repeat tau fragment), heparin-induced fibrillization, ThT fluorescence; note: potency is the fitted concentration of half-maximal effect; nearly all actives have a fitted effect of over 55% in size
#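 Heparin-induced (20 uM) aggregation of recombinant human K18 P301L tau, 15 uM unlabeled with 0.24 uM labeled, pH 7 acetate buffer, 6 hr at 37 C with compound. Fibrils quantified by 30 uM ThT fluorescence after 1 hr ambient incubation.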
# FBPA coupling cs – coupling enzyme interference in Giardia aldolase counter-screen. hit rate 0.67% among 290,000. activity change, negative = inhibition, % at 58.2 µM, hits read low. coupling enzyme system counterscreen, AmpLite Red fluorescence. AID 2472; in the data active = activity change below about -30%
#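 Fluorescence at 525 nm excitation and 598 nm emission measured inhibition of the coupled detection system without aldolase. Compounds (at 57.5 uM final) were preincubated 10 min at room temperature with coupling enzyme reagent before a 20 min substrate/AmpLite Red step.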
# The depositor's hits bear a star; ? = inconclusive; . = no result shown; [ ] = another dose, or the depositor's remark. Unless noted, calls come from the whole dose curve; as a rule, active = well fitted curve in the direction sought with a large enough effect; inconclusive = small, poorly fitted or top-dose-only effect, or another doubt; inactive = no such curve, though single readings can be large; an effect the other way counts as inactive or inconclusive. % is set by controls: 0 for no effect and ±100 for the full control effect.
SMILES,Tau fibril FP,USP1 inh,Tau fluor cs,Tau ThT inhib,FBPA coupling cs
O=C(c1ccccc1)c1ccc2nc(-c3ccco3)c(-c3ccco3)nc2c1,?,?,?,14µM*,-24
CC(C)NS(=O)(=O)c1ccc(CCC(=O)N2CCCC2)cc1,-3%,-8%,2%,1%,-2
Cc1cc(/C=C2\SC(=Nc3ccc(F)cc3)NC2=O)c(C)n1-c1ccc(S(N)(=O)=O)cc1,10%,-11%,?,14µM*,-7
Cc1ccc(S(=O)(=O)N2CCCCC2)cc1NC(=O)Cc1c[nH]c2ccccc12,7%,-21%,?,-8%,-2
O=C(O)CCNc1ccc2c(c1)OCCO2,?,-10%,-25%,?,-41*
O=[N+]([O-])c1c(NCc2ccccc2)cc(N2CCc3ccccc3C2)c2nonc12,-8%,-13%,-12%,?,-40*
N#CC1(C#N)CC(C=O)=C(N)C1(C#N)CC(=O)c1ccc(F)cc1 (stereo not drawn),?,?,?,14µM*,-3
Cc1ccc(Cn2ncc(Cl)c(Cl)c2=O)cc1,-4%,-10%,5%,-7%,0
CC(=O)c1nnn(-c2cccc([N+](=O)[O-])c2)c1C,-3%,-8%,-3%,-4%,-38*
O=[N+]([O-])c1ccc(N2CCCCC2)nc1N1CCCCC1,0%,-16%,-22%,?,0
O=[N+]([O-])c1ccc(O)c(/C=N/n2cnc3ccccc32)c1,5%,-20%,-19%,?,1
CC(NC1=CC(=O)c2cccnc2C1=O)C(O)c1ccccc1 (stereo not drawn),.,5.6µM*,.,.,.
Nc1nc2c(c(=O)[nH]1)C(c1cccc3ccccc13)C1=C(N2)c2ccccc2C1=O (stereo not drawn),-10%,-10%,?,10µM*,-16
Nc1ccccc1NC1CCCCC1,-7%,-20%,?,22µM*,-4
CC(C)c1ccc(N2C(=O)CS(=O)(=O)C23C(=O)N(Cc2cccc(F)c2)c2ccccc23)cc1 (stereo not drawn),-4%,-19%,-10%,-3%,.
CCN1C(=O)c2ccccc2S(=O)c2ccc(C(=O)N3CCN(c4ccccc4OC)CC3)cc21 (stereo not drawn),6%,-5%,0%,-8%,.
CCCCCCN1CC(=O)N2[C@@H](Cc3c([nH]c4ccccc34)C2(C)C)C1=O,.,-8%,.,.,2
COc1ccc2[nH]c(=O)c(CNc3ccccc3)cc2c1,?,-19%,-6%,-9%,-35*
Cn1c(COc2ccc(Br)cc2)nnc1SC1CCc2ccccc2C1=O (stereo not drawn),?,-10%,?,32µM*,-57*
Cc1sc2nc3c4ccccc4c(NCc4ccco4)nn3c(=O)c2c1C,35µM*,-16%,?,25µM*,0
CCOC(=O)C[C@@H](C(=O)OCC)[C@@H]1CCCCC1=O,-12%[11.6 µM],.,-19%[11.6 µM],-10%[11.5 µM],-7
CN(C)c1ccc(C=Nc2ccccc2)cc1,1%,1%,-4%,4%,-1
C=CC(C1=CC(=O)C(OC)=C(OC)C1=O)c1ccccc1 (stereo not drawn),?,.,25µM*[quencher],13µM*,-80*
Nc1cccc2cc(S(=O)(=O)O)ccc12,.,7.1µM*,.,.,.
Cc1ccc2c(c1)N/C(=C(\C=C(/Cl)[N+](=O)[O-])[N+](=O)[O-])N2,-8%,.,?,18µM*,-13
SMILES,Tau fibril FP,USP1 inh,Tau fluor cs,Tau ThT inhib,FBPA coupling cs
COC(=O)c1cnn(-c2ccc(C(=O)Nc3cc(OC)c(OC)c(OC)c3)cc2)c1N,9%,-18%,-19%,?,.
CN(Cc1ccco1)c1ccnc(-c2cccnc2)n1,.,.,.,.,2
O=[N+]([O-])c1cc(-c2ncccn2)c([N+](=O)[O-])s1,14%,?,?,11µM*,-84*
CCOC(=O)CC(=O)CSc1nc(CC)c(C)cc1C#N,6%,-12%,-20%,-18%,-1
CN(C)/C=C1\C(=O)Nc2ccccc21,-4%,-14%,-5%,-8%,0
CCc1ccc(-c2cn3c(n2)sc2cc(C(=O)NC4CCCCCC4)ccc23)cc1,-7%,-19%,3%,3%,.
CC(C)(C)c1cc(C(c2cccnc2)N2CCN(CCO)CC2)cc(C(C)(C)C)c1O (stereo not drawn),?,?,-22%,20µM*,-5
CN1C(=O)/C(=C/C=C2/CCCN2C)N(C)C1=S,?,-26%,-26%,20µM*,-42*
CSc1ccc(-c2nc3cnccn3c2Nc2ccc3c(c2)OCO3)cc1,?,-8%,?,?,-3
Cc1ccc(NC2Sc3ccccc3NC2=O)cc1 (stereo not drawn),?,-18%,-22%,16µM*,-3
CCOC(=O)/C=C/C(=O)Nc1ccccc1-c1ccccc1NC(=O)/C=C/C(=O)OCC,?,5%,-11%,20µM*,1
CCN(CC)S(=O)(=O)c1ccc2c(c1)N(CC(=O)Nc1cccc(C(C)=O)c1)C(=O)CO2,-6%,-2%,-16%,4%,.
CCCC(=O)Nc1sc2c(c1C(=O)OC)C(C(=O)OC)CC2 (stereo not drawn),?,-14%,-5%,-10%,1
Oc1ccc(N=Nc2ccc3ccccc3c2)cc1,.,-21%,.,.,-1
O=C(NCc1ccco1)C1CCN(C(=O)N2CCOc3ccccc32)CC1,11%,?,5µM*[quencher],?,.
O=C(Nc1ccc(N2CCOCC2)cc1)c1cc2c(s1)CCCCC2,8%,-19%,?,10µM*,2
Cc1cc2oc(=O)c(CC(=O)NCCc3ccccc3)c(C)c2c2occ(C(C)(C)C)c12,-6%,-9%,-17%,-18%,.
CC1(OC(=O)C2CCCC2)C(=O)C=C2C=C(c3ccsc3)N(c3ccccc3)C=C2C1=O (stereo not drawn),?,?,-3%[11.6 µM],?,0
Clc1ccc(/C(Cc2nc3ccccc3[nH]2)=N\Nc2ccccc2)cc1,-8%,-18%,13µM*[quencher],?,2
Cc1ccc(OCCSc2nc3ccccc3n2CC(=O)N2CCOCC2)cc1C,-1%,-28%,-2%,-10%,.
COc1ccc(-c2cn[nH]c2-c2ccc(OCc3ccccc3F)cc2O)cc1OC,?,-1%,13µM*[quencher],-11%,-4
O=C(Cc1ccccc1Cl)Nc1cccc(S(=O)(=O)N2CCCCCC2)c1,.,-24%,.,.,.
